Measurements: the supplement of paper PMC10849652
About 7,900 targets were measured; listed, in parts, are those with a hit and a random draw of the rest. About 0.6% of all pairs of compound and target were hits. Unmarked numbers belong to inactive results.

Each target was assayed with C1=CC=C(C=C1)[C@H](COC2=CC3=C(C=C2)NC(=O)N3)NC(=O)C4=CC=CN(C4=O)CC5=CC(=C(C=C5)F)F (assay: log2 fold change, soluble protein after heating vs DMSO (PISA); higher = thermal stabilisation; K562 cells, 10 uM, 30 min; active = over 0.2 and 3.5 SD of the protein, either way, in both replicates (recomputed)).
In short: (§1)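 K562 cells at 2×10^6 cells/mL were exposed to 10 μM compound for 30 min, then aliquots were heated for 3 min across 48°C-58°C, pooled, and extracted in PBS containing 0.5% NP-40 at 4°C. The supernatant after 21,000xg for 90 min was taken as soluble protein and measured by TMTpro 16plex LC-MS/MS with channel sums equalised. Thermal stability is reported relative to control samples, with values from duplicates. Fold changes are given on a log2 scale.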

Chain of UniProt Q9ULX3 (Q9ULX3 whole entry, looked up): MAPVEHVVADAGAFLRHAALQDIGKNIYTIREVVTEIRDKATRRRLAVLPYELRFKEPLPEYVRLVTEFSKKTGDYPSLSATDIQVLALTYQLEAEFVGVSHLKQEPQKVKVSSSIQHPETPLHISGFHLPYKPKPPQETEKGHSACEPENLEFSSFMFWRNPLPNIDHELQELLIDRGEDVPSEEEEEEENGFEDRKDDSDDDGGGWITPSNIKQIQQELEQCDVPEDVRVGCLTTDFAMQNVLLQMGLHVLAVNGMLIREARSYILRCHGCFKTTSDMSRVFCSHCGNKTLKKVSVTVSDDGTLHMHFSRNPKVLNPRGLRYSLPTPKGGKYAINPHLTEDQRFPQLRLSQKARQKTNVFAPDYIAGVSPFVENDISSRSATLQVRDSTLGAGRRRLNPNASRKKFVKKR
Chain of UniProt P00846 (P00846 whole entry, looked up): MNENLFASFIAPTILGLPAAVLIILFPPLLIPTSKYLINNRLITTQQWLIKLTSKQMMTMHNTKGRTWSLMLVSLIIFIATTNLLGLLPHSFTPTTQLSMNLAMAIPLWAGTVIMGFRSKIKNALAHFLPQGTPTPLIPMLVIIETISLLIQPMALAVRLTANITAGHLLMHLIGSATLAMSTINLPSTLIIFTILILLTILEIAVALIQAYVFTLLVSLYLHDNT
Chain of UniProt Q9Y2X3 (Q9Y2X3 whole entry, looked up): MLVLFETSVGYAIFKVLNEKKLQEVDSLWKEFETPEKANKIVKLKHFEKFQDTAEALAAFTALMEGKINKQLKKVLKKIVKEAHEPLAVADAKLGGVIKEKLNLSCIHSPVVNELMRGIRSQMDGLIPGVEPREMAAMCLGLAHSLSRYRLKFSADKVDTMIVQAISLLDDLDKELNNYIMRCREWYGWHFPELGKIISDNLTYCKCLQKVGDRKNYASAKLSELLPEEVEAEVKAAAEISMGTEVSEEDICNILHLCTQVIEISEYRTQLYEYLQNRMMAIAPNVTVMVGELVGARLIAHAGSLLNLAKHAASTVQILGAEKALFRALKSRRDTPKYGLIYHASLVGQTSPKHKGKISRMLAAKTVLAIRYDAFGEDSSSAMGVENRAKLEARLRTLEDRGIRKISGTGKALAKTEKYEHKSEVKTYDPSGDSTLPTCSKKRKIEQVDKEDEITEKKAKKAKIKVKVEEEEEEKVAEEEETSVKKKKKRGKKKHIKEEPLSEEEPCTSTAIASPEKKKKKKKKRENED
Chain of UniProt O75376 (O75376 whole entry, looked up): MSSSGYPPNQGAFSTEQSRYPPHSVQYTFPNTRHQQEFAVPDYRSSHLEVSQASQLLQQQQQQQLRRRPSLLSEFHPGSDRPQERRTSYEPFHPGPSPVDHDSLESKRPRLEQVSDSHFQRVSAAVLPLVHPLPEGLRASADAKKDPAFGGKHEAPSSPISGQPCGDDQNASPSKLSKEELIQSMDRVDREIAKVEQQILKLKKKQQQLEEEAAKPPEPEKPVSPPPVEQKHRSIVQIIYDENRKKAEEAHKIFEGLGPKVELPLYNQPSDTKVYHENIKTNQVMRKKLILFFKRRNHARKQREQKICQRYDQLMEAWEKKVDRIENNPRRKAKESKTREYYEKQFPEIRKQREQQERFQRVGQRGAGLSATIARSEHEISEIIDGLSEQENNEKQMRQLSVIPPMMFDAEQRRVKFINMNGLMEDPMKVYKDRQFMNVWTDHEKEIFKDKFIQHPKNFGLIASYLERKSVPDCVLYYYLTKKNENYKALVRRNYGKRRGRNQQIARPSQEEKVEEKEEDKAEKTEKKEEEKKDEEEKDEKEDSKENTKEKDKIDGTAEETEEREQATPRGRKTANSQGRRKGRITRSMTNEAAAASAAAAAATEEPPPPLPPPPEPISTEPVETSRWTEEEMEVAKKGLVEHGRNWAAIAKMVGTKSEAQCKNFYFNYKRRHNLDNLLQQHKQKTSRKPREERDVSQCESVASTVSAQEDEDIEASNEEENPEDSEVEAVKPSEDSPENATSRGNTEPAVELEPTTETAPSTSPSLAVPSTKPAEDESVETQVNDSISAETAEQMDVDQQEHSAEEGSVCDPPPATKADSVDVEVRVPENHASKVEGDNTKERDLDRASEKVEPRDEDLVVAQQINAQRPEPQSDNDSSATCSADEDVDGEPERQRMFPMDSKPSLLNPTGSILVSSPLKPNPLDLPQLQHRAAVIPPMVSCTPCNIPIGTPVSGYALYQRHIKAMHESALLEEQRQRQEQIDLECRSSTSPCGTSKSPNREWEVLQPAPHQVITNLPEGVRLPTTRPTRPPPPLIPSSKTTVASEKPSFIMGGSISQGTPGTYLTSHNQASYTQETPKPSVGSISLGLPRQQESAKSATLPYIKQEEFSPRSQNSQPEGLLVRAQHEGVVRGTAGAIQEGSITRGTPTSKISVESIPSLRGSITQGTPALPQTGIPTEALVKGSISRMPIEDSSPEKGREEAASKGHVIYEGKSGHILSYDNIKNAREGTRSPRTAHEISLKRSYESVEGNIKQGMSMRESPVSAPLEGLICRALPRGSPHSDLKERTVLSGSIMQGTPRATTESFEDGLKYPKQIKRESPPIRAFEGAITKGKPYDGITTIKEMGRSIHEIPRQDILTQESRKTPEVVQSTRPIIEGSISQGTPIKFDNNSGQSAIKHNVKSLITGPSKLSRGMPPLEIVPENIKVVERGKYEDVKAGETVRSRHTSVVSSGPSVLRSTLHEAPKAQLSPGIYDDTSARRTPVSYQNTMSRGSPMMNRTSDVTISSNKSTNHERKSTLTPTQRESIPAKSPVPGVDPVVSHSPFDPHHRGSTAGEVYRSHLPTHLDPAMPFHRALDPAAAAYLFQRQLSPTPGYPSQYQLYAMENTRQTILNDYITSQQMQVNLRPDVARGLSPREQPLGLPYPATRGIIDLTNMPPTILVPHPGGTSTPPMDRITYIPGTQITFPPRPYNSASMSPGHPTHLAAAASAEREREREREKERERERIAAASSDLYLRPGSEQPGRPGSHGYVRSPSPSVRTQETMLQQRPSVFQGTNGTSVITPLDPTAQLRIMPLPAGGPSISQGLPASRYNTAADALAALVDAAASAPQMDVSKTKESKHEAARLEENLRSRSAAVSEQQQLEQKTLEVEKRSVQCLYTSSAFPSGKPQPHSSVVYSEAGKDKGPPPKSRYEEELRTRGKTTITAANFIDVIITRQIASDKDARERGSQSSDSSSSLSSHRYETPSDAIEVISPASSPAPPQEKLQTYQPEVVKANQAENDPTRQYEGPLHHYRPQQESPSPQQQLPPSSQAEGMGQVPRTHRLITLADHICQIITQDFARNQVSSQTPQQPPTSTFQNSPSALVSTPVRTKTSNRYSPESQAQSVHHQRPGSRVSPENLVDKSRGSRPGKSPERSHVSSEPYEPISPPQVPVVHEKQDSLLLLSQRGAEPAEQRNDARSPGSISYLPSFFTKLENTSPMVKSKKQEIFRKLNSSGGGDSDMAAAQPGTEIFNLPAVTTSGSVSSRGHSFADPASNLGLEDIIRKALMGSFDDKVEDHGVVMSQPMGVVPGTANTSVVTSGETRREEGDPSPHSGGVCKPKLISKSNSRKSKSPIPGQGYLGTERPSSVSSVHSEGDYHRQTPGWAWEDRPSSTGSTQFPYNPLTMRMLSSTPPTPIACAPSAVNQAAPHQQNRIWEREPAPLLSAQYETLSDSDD
Chain of UniProt P46087 (P46087 whole entry, looked up): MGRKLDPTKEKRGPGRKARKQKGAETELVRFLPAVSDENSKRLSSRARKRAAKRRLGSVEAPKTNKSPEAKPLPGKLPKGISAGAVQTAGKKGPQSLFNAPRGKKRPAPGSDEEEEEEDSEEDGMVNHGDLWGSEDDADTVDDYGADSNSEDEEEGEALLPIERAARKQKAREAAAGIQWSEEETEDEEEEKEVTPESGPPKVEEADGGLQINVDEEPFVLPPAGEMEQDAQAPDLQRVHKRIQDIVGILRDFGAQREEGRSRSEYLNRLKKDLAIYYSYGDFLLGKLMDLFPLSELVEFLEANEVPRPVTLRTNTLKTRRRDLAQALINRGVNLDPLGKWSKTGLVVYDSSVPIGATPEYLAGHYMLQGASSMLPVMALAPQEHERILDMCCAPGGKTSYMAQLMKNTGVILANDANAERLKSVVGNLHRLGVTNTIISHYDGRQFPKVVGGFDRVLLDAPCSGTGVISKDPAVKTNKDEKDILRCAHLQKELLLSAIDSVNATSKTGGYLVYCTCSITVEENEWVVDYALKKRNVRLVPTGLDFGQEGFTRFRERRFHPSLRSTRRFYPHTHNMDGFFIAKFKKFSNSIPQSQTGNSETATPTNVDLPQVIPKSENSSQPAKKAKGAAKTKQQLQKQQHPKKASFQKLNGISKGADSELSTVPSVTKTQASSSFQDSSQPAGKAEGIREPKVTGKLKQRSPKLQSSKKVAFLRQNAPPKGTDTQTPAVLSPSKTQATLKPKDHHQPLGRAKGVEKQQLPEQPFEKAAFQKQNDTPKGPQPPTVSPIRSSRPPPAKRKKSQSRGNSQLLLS
Chain of UniProt Q8N6M0 (Q8N6M0 whole entry, looked up): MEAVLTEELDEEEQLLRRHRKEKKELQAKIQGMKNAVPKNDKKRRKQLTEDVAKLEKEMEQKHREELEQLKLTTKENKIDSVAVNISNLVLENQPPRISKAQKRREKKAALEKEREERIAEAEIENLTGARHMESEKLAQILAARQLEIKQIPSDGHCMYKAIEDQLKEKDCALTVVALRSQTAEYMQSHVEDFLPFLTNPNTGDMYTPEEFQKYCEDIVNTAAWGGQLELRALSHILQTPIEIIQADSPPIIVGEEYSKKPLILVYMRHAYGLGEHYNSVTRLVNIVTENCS

OPHN1 (UniProt O60890) and NELFCD (UniProt Q8IXH7) are within 0.2 log units of each other in log2 fold change: -0.209 for the first, -0.022 for the second.

MRPS17 (UniProt Q9Y2R5) and NOP58 (UniProt Q9Y2X3) are within 0.2 log units of each other in log2 fold change: -0.031 for the first, 0.039 for the second.

NAGPA (UniProt Q9UK23) and MON1A (UniProt Q86VX9) are within 0.2 log units of each other in log2 fold change: 0.179 for the first, 0.1 for the second.

MRPL34 (UniProt Q9BQ48) and NUMBL (UniProt Q9Y6R0) are within 0.2 log units of each other in log2 fold change: 0 for the first, -0.058 for the second.

NUMA1 (UniProt Q14980) and NBN (UniProt O60934) are within 0.2 log units of each other in log2 fold change: 0.027 for the first, 0.002 for the second.

Going from NA, A0A2R8Y3M9 to NECTIN2 isoform 2 (UniProt Q92692), the log2 fold change rises from -0.093 to 0.179.

MSL1 (UniProt Q68DK7) and MLH1 (UniProt P40692) are within 0.2 log units of each other in log2 fold change: 0.083 for the first, 0.192 for the second.

NSMCE2 (UniProt Q96MF7) and OTUD6B (UniProt Q8N6M0) are within 0.2 log units of each other in log2 fold change: 0.074 for the first, -0.051 for the second.

NOP2 isoform 4 (UniProt P46087) and NAP1L1 (UniProt B7Z9C2) are within 0.2 log units of each other in log2 fold change: 0.184 for the first, 0.003 for the second.

NDUFA7 (UniProt M0R0N0) and NUDT7 (UniProt P0C024) are within 0.2 log units of each other in log2 fold change: -0.091 for the first, -0.077 for the second.

MORF4L2 (UniProt Q15014) and NOB1 (UniProt Q9ULX3) are within 0.2 log units of each other in log2 fold change: 0.089 for the first, -0.048 for the second.

MLX (UniProt Q9UH92) and MNAT1 (UniProt P51948) are within 0.2 log units of each other in log2 fold change: -0.055 for the first, 0.011 for the second.

NCOR1 (UniProt O75376) and MOB2 isoform 3 (UniProt Q70IA6) are within 0.2 log units of each other in log2 fold change: -0.102 for the first, -0.015 for the second.

MYO19 (UniProt Q96H55) gave a log2 fold change of -0.07.

With MT-ATP6 (UniProt P00846) the log2 fold change was -0.828 (active).

These targets were tested with CC1=C(SC2=C1C(=N[C@H](C3=NN=C(N32)C)CC(=O)N)C4=CC=C(C=C4)Cl)C in the same assay as above.
In short: as §1

OPHN1 (UniProt O60890) and NELFCD (UniProt Q8IXH7) are within 0.2 log units of each other in log2 fold change: 0.033 for the first, 0.155 for the second.

MRPS17 (UniProt Q9Y2R5) and NA, A0A1W2PSA9 are within 0.2 log units of each other in log2 fold change: -0.044 for the first, -0.046 for the second.

Going from NOP58 (UniProt Q9Y2X3) to NEK3 (UniProt P51956), the log2 fold change rises from -0.151 to 0.204.

NAGPA (UniProt Q9UK23) and MRPL34 (UniProt Q9BQ48) are within 0.2 log units of each other in log2 fold change: -0.048 for the first, -0.154 for the second.

NUMBL (UniProt Q9Y6R0) and NUMA1 (UniProt Q14980) are within 0.2 log units of each other in log2 fold change: -0.084 for the first, -0.05 for the second.

OXR1 isoform 2 (UniProt Q8N573) and NBN (UniProt O60934) are within 0.2 log units of each other in log2 fold change: 0.126 for the first, 0.032 for the second.

First: OSBPL2 (UniProt Q9H1P3)
Second: MRM2 (UniProt Q9UI43)
The log2 fold change of the first is lower: -0.583 for the first, 0.021 for the second.

OSBPL3 (UniProt Q9H4L5) and NA, A0A2R8Y3M9 are within 0.2 log units of each other in log2 fold change: -0.077 for the first, -0.069 for the second.

MLH1 (UniProt P40692) and NSMCE2 (UniProt Q96MF7) are within 0.2 log units of each other in log2 fold change: 0.007 for the first, 0.031 for the second.

NOLC1 isoform 3 (UniProt Q14978) and OTUD6B (UniProt Q8N6M0) are within 0.2 log units of each other in log2 fold change: 0.007 for the first, 0.022 for the second.

Compared with NOP2 isoform 4 (UniProt P46087), MT-ATP6 (UniProt P00846) is higher in log2 fold change: -0.494 for the first, -0.065 for the second.

MPHOSPH8 isoform 2 (UniProt Q99549) and MORF4L2 (UniProt Q15014) are within 0.2 log units of each other in log2 fold change: -0.064 for the first, 0.001 for the second.

NOB1 (UniProt Q9ULX3) and MLX (UniProt Q9UH92) are within 0.2 log units of each other in log2 fold change: -0.033 for the first, 0.032 for the second.

MNAT1 (UniProt P51948) and NCOR1 (UniProt O75376) are within 0.2 log units of each other in log2 fold change: 0.088 for the first, 0.06 for the second.

MOB2 isoform 3 (UniProt Q70IA6) and NUDT6 (UniProt P53370) are within 0.2 log units of each other in log2 fold change: 0.129 for the first, 0.073 for the second.

MYO19 (UniProt Q96H55) gave a log2 fold change of 0.016.

These targets were tested with CC1=C2C(=CC=C1)N=C(N(C2=O)C3=CC=CC=C3C)CN4C=NC5=C(N=CN=C54)N in the same assay as above.
In short: as §1

First: NELFCD (UniProt Q8IXH7)
Second: MRPS17 (UniProt Q9Y2R5)
The log2 fold change of the first is higher: 0.214 for the first, -0.011 for the second.

NOP58 (UniProt Q9Y2X3) and NEK3 (UniProt P51956) are within 0.2 log units of each other in log2 fold change: -0.063 for the first, 0.053 for the second.

MRPL34 (UniProt Q9BQ48) and NUMBL (UniProt Q9Y6R0) are within 0.2 log units of each other in log2 fold change: -0.073 for the first, 0.009 for the second.

NUMA1 (UniProt Q14980) and OXR1 isoform 2 (UniProt Q8N573) are within 0.2 log units of each other in log2 fold change: -0.009 for the first, 0.025 for the second.

NBN (UniProt O60934) and MRM2 (UniProt Q9UI43) are within 0.2 log units of each other in log2 fold change: 0.036 for the first, 0.071 for the second.

OSBPL3 (UniProt Q9H4L5) and NECTIN2 isoform 2 (UniProt Q92692) are within 0.2 log units of each other in log2 fold change: -0.035 for the first, -0.03 for the second.

MSL1 (UniProt Q68DK7) and NSMCE2 (UniProt Q96MF7) are within 0.2 log units of each other in log2 fold change: 0.17 for the first, 0.075 for the second.

MSANTD2 (UniProt Q6P1R3) and OTUD6B (UniProt Q8N6M0) are within 0.2 log units of each other in log2 fold change: 0.06 for the first, 0.11 for the second.

Going from NOP2 isoform 4 (UniProt P46087) to MT-ATP6 (UniProt P00846), the log2 fold change rises from -0.694 to 0.076.

NAP1L1 (UniProt B7Z9C2) and MPHOSPH8 isoform 2 (UniProt Q99549) are within 0.2 log units of each other in log2 fold change: 0.134 for the first, -0.009 for the second.

First: NDUFA7 (UniProt M0R0N0)
Second: MORF4L2 (UniProt Q15014)
Chain of UniProt Q15014 (Q15014 whole entry, looked up): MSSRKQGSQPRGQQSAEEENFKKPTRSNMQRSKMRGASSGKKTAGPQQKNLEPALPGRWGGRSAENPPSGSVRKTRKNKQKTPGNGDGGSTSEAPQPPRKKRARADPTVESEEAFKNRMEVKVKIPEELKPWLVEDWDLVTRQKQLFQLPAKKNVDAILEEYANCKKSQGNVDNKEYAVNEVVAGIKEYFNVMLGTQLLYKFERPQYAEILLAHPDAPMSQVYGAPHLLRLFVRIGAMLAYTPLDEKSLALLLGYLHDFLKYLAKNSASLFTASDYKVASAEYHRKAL
The log2 fold change of the first is higher: 0.23 for the first, -0.002 for the second.

NOB1 (UniProt Q9ULX3) and MNAT1 (UniProt P51948) are within 0.2 log units of each other in log2 fold change: 0.048 for the first, 0.005 for the second.

NCOR1 (UniProt O75376) and MITF (UniProt O75030) are within 0.2 log units of each other in log2 fold change: 0.002 for the first, -0.059 for the second.

NUDT6 (UniProt P53370) and MYO19 (UniProt Q96H55) are within 0.2 log units of each other in log2 fold change: 0.34 for the first, 0.146 for the second.
